Rango dissoc inh: prevents RanGTP from dissociating the Rango-importin beta complex. hit rate 0.071% among 340,000. O95149+P62826. Potency, µM (doses to about 46.1 µM), inactives show at the highest dose activity change, negative = inhibition. AID 540253. Biochemical FRET Rango-importin beta, RanGTP-induced dissociation; calls by dose curve; further: % of control where 0% means no effect; nearly all actives have a fitted effect of over 45% in size
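Quantitative HTS using a FRET biosensor: 0.1 uM Rango, 0.25 uM importin beta, 0.6 uM Ran, 2 mM GTP, 0.2 uM RCC1 final, PBS with DTT, Tween-20 and BSA. Post-read taken 45 min after Ran addition.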
A549 tox-1: counter-screen for Nrf2 inhibitors: cytotoxicity in A549 cells; Potency, µM (top dose mostly 46 µM), for inactives: at the highest dose activity change, negative = cytotoxicity, most hits filed as inhibitors; A549 ARE-Fluc cells, CellTiter-Fluor viability, 18-24 h; hit rate 0.16% among 390,000; further: on the % scale 0 is the no-effect control and ±100 the full control effect
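A549 ARE_Fluc cells in 5% FBS OPTI-MEM were exposed to compounds in concentration-response for 18-24 h at 37 deg C. Viability was read by CellTiter-Fluor fluorescence (Ex 405/Em 525) after 30 min, before the luciferase read.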
Nrf2 block: blocks Nrf2 signaling | A549 ARE-Fluc reporter, luciferase luminescence, 18-24 h | Potency, µM (series often up to 46 µM), for inactives: at the highest dose activity change, negative = inhibition, actives largely listed as inhibitors | hit rate 2.1% among 360,000 | AID 504444; further: on the % scale 0 is the no-effect control and ±100 the full control effect; nearly all actives have a fitted effect of over 60% in size
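Reporter: ARE-Fluc in A549. Exposure: 18-24 h, 37 °C, 5% CO2, 5% FBS OPTI-MEM. Readouts: fluorescent cytotoxicity (CellTiter-Fluor), then luminescent Nrf2 signal after BugLite.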
Rango complex inh: prevents formation of the Rango-importin beta complex. Q14974. Rango CFP/YFP FRET sensor + importin beta, 45 min. Potency, µM (top dose mostly 92.2 µM), for inactives: top-dose inhibition of complex formation. hit rate 0.031% among 340,000; calls by dose curve;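 further: 0% = DMSO wells and 100% = buffer wells lacking importin beta; nearly all actives have a fitted effect of over 15% in size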
Target sequence (Q14974 whole entry, looked up): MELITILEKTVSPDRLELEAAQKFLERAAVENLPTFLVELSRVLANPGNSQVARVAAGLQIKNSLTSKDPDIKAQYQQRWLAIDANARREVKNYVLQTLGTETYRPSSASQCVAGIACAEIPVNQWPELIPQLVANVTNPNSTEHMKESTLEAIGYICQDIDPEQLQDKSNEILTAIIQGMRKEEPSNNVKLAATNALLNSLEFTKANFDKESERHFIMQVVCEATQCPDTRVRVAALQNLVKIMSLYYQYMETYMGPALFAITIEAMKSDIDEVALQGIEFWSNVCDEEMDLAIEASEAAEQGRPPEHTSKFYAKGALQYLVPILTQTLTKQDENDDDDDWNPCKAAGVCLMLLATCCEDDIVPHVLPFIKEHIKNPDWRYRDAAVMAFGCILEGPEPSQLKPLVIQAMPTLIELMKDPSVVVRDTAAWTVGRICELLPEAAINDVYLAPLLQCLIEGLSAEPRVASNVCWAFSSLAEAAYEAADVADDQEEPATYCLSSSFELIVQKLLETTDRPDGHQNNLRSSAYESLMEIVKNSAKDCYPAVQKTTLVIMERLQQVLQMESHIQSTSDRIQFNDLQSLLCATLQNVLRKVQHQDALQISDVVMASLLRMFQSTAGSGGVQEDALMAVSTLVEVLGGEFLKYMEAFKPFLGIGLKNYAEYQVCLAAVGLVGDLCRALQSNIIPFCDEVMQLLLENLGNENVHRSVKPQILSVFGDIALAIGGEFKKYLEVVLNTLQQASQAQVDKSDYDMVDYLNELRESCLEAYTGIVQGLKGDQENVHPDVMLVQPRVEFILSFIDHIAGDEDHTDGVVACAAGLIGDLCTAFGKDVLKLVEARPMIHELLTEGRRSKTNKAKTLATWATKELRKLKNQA
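FRET biosensor (snurportin 1 IBB flanked by EYFP and cerulean), 50 nM, with compound 5 min, then 0.125 microM importin beta in PBS, 1 mM DTT, 0.02% Tween-20, 0.1% BSA. CFP/YFP ratio read after 45 min at room temperature; pre-read flags interference.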
Nrf2 ARE act: activators of Nrf2 (ARE) signaling; hit rate 0.31% among 410,000; Potency, µM (doses to about 46.1 µM), for the others: at the top dose activation, actives largely listed as activators; AID 624171; AREc32 ARE-luciferase reporter (MCF7-derived line), luminescence, 24 h; further: % of control where 0% means no effect; nearly all actives have a fitted effect of over 65% in size
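For detection, Steady-Glo was added and plates sat 30 min at RT; before that, AREc32_Fluc cells grown overnight in OPTI-MEM/5% FBS had been treated with 23 nL compound for 24 hr at 37 deg C.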
FLuc enzyme inh: blocks purified firefly luciferase in Nrf2 counterscreen. purified firefly luciferase, luminescence inhibition. shares compounds with Nrf2 block. Potency, µM (series often up to 57.5 µM), for the others: at the top dose activity change, negative = inhibition, hits mostly inhibitors. hit rate 4% among 1,400; further: on the % scale 0 is the no-effect control and ±100 the full control effect; nearly all actives have a fitted effect of over 65% in size
A549 tox-2: A549 cytotoxicity, Nrf2 inhibitor counterscreen; Potency, µM (series often up to 46.1 µM), inactives show top-dose activity change, negative = cytotoxicity, actives largely listed as inhibitors; shares compounds with Nrf2 block; A549 ARE-Fluc cells, cytotoxicity counterscreen; AID 720523; hit rate 2% among 1,400;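 further: cells exposed to compounds for 18 to 24 hours; on the % scale 0 is the no-effect control and ±100 the full control effect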
ARE-Fluc inh: reduces Nrf2 ARE reporter signal in A549 cells; shares compounds with Nrf2 block; A549 ARE-firefly luciferase reporter, luminescence; Potency, µM (top dose mostly 46.1 µM), for inactives: at the highest dose activity change, negative = inhibition, hits mostly inhibitors; hit rate 74% among 1,400; AID 720524; further: on the % scale 0 is the no-effect control and ±100 the full control effect; nearly all actives have a fitted effect of over 65% in size
The depositor's hits bear a star; u = inconclusive; x = no result given; [ ] = remark or other dose. Compounds with a hit are over-represented: about 2.3% of the library has one in this group of screens. Unless noted, the call rests on the fitted dose curve; in most records, active means well fitted curve in the direction sought with a large enough effect; inconclusive means small, poorly fitted or top-dose-only effect, or another doubt; inactive means no such curve, though single readings can be large; an effect the other way counts as inactive or inconclusive. Potency means the concentration at half of the fitted maximal effect.

SMILES | Rango dissoc inh | A549 tox-1 | Nrf2 block | Rango complex inh | Nrf2 ARE act | FLuc enzyme inh | A549 tox-2 | ARE-Fluc inh
CN(C(=O)c1cccc(NC(=O)Cc2ccc([N+](=O)[O-])cc2)c1)C1CCCCC1 | 5% | u | u | -5% | 2% | x | x | x
Cn1c(=O)c2[nH]c(CCCCCCCCc3nc4ccccc4[nH]3)nc2n(C)c1=O | 2% | -21% | 8.2µM* | 2% | 6% | 0% | -17% | x
Cc1ccc(NC(=O)CSc2ccc(-c3ccccn3)nn2)cc1 | 0% | -10% | u | -3% | 1% | x | x | x
COc1ccc(C2=NCC(CSc3nnc(-c4ccc5c(c4)OCO5)o3)S2)cc1 (centres undefined) | -2% | u | u | 0% | 1% | x | x | x
COc1ccc(NC(C)C(=O)Nc2cccc(S(=O)(=O)N3CCOCC3)c2)cc1OC (centres undefined) | 7% | u | 6.5µM* | 3% | 0% | -8% | -13% | 6.5µM*
COc1ccc2[nH]c(=O)c(CN(Cc3cccs3)C(=S)Nc3cccc(C)c3)cc2c1 | 3% | 0% | 2.1µM* | 0% | 0%[9.22 µM] | 0% | -10% | u
CC1CCCCC1NS(=O)(=O)c1ccc(S(=O)(=O)NCc2ccncc2)cc1 (centres undefined) | 4% | -14% | 2.3µM* | 0% | -1% | 1% | -11% | 3.7µM*
CC(=O)OCC(=O)C1(O)CCC2C3CCC4=CC(=O)C=CC4(C)C3(F)C(O)CC21C (centres undefined) | -13% | -5% | 0.01µM* | 0% | 0% | 1% | -2% | 0.013µM*
CN(C)CCNC(=O)c1cc2c(s1)-c1ccc(Cl)cc1SC2 | -1% | 4% | 5.8µM* | u | -3% | -1% | u | 0.013µM*
CC(C)(C)c1ccc(C(=O)Nc2cc(-c3ccccc3)nn2-c2ccccc2)cc1 | x | -8% | x | x | -1% | x | x | x
O=[N+]([O-])c1ccc(NN=C(Oc2ccccc2)c2ccc([N+](=O)[O-])cc2)cc1 | x | x | x | x | 0% | x | x | x
Cc1cc(C(=O)CN2C(=O)c3ccccc3S2(=O)=O)c(C)n1CC1CCCO1 (centres undefined) | -18% | 3% | 0.92µM* | -1% | -2% | 1.3µM* | -1% | 1.2µM*
COc1ccc(CNC[C@H]2O[C@@H](n3ccc(=O)[nH]c3=O)[C@H](O)[C@@H]2O)cc1 | x | x | x | x | 0% | x | x | x
CS(=O)(=O)N1CCCc2cc(C(=O)Nc3cccc(C(F)(F)F)c3)ccc21 | x | -28% | 9.2µM* | x | 1% | u | -16% | u
COc1cccc(CN(C)C(=O)c2cccc(S(=O)(=O)N3CCN(c4ccccc4)CC3)c2)c1OC | -7% | u | 7.3µM* | 0% | 0% | 0% | u | 0.12µM*
CCCCN(CC)S(=O)(=O)c1ccc(C(=O)Nc2nnc(-c3cccs3)o2)cc1 | -6% | -18% | 2.3µM* | -1% | 0% | 3% | u | 7.3µM*
O=C(Cn1cnc2ccccc2c1=O)c1ccc(Cl)cc1 | 1% | -6% | u | 1% | 6% | x | x | x
Cc1nc(C)c(C(=O)NNS(=O)(=O)c2ccc3ccccc3c2)s1 | -7% | -14% | 9.2µM* | 1% | -1% | 4% | 1% | u
COc1ccc(NC(=O)CN2C(=O)c3cccnc3Sc3ccccc32)cc1OC | x | -4% | 26% | x | 8% | x | x | x
CCn1cc(S(=O)(=O)c2ccc(OC)cc2)c(=O)c2cc(F)c(N3CCCCCC3)cc21 | x | 12% | 0% | x | -1% | x | x | x
CCN(CC)S(=O)(=O)c1cccc(NC(=O)CNc2cccc(S(=O)(=O)N3CCOCC3)c2)c1 | 5% | u | 1.3µM* | 0% | 2% | 2% | -17% | 2.1µM*
Cc1ccccc1NC(=O)Cn1c(=O)n(CCc2ccccc2)c(=O)c2sc3ccccc3c21 | x | 3% | 4% | x | -2% | x | x | x
Cc1cc(S(=O)(=O)NCc2ccncc2)c(C)cc1Br | -1% | -8% | 4.1µM* | 2% | 0% | -1% | -4% | u
O=C(Nc1ccc(S(=O)(=O)N2CCOCC2)cc1)c1ccc(S(=O)(=O)N2CCOCC2)cc1 | -12% | 7% | u | 0% | 0% | x | x | x
C[C@]12C=CC(=O)C=C1CC[C@@H]1[C@@H]2[C@@H](O)C[C@@]2(C)[C@H]1CC[C@]2(O)C(=O)CO | -13% | -11% | 0.058µM* | -1% | 0% | 3% | -2% | 0.073µM*
SMILES | Rango dissoc inh | A549 tox-1 | Nrf2 block | Rango complex inh | Nrf2 ARE act | FLuc enzyme inh | A549 tox-2 | ARE-Fluc inh
Cn1c(NCc2ccco2)nc2c1c(=O)n(Cc1ccc(Br)cc1)c(=O)n2C | -7% | -1% | u | 2% | 28% | x | x | x
Cc1ccc(-n2nc3c(=O)n(C(C)C(=O)NCc4ccc(OC(C)C)cc4)nc(C)c3c2C)cc1 (centres undefined) | x | -4% | 1.8µM* | x | -1% | 1% | -11% | 8.2µM*
CO[C@H]1/C=C/O[C@@]2(C)Oc3c(C)c(O)c4c(O)c(c(C=NN5CCN(C)CC5)c(O)c4c3C2=O)NC(=O)/C(C)=C\C=C\[C@H](C)[C@H](O)[C@@H](C)[C@@H](O)[C@@H](C)[C@H](OC(C)=O)[C@@H]1C | 30% | u | 4.1µM* | 3% | 0% | -10% | u | 4.6µM*
Cc1ccc(CNCc2cc3c(C(C)(C)C)nn(-c4ccccc4)c3[nH]c2=O)cc1 | -9% | -15% | u | 1% | 6% | x | x | x
COc1ccc(-n2c(-c3ccccc3)c[n+]3c2CCC3)cc1 | -3% | -12% | 9.2µM* | -1% | 0% | 1% | -12% | 6.5µM*
CCOC(=O)O[C@]1(C(=O)COC(=O)CC)CC[C@H]2[C@@H]3CCC4=CC(=O)C=C[C@]4(C)[C@H]3[C@@H](O)C[C@@]21C | -5% | -5% | 0.058µM* | 0% | 6% | -1% | -10% | 0.058µM*
O=S(=O)(N/N=C1/CC(c2ccccc2)Oc2ccccc21)c1ccc(Br)cc1 (centres undefined) | 7% | u | 8.2µM* | 6% | 8% | u | -7% | x
O=S(=O)(c1ccc(Cl)cc1)c1nc(-c2ccco2)oc1SCc1ccc(F)cc1 | x | -13% | -6%[9.27 µM] | x | 1% | x | x | x

Screening data as filed in PubChem BioAssay.
